{"source": "PubChem BioAssay (NCATS)", "note": "Inconclusive results are not listed. A call without a number means that no potency is given here. Calls of active or inactive are those of the source. Calls come from the whole dose curve; as a rule, active = well fitted cell-killing curve with a large enough effect; inconclusive = small, poorly fitted or top-dose-only effect, or effect the other way; inactive = no such curve, though single readings can be large or run the other way. Potency is the fitted concentration of half-maximal effect."}
{"experiment": "Quantitative High-Throughput drug screen in 47 multiple myeloma cell lines against the NCATS MIPE library collection: EJM_DSMZ cell viability assay (AID 1918926; note: nearly all actives have a fitted effect of over 30% in size)", "settings": "EJM myeloma cell viability, CellTiter-Glo ATP, 48 h; series mostly up to 45.8 µM", "text": "PI: Beverly A. Mock Ph.D.\nLaboratory of Cancer Biology and Genetics,\nCenter for Cancer Research, National Cancer Institute,\nNational Institute of Health, Bethesda, Maryland\nDrug resistance and disease progression are common in multiple myeloma (MM) patients, underscoring the need for new therapeutic combinations. […] We hypothesized that effective combinations would reduce MYC expression and enhance p16 activity. […] These preclinical data identify potentially useful drug combinations for evaluation in drug-resistant MM and reveal potential mechanisms of combined drug sensitivity.\nDescribed herein is the primary MIPE qHTS used to cherrypick compounds. Validated compounds were then further tested for potential synergistic activiy.\n[1] Peat TJ, Gaikwad SM, Dubois W, Gyabaah-Kessie N, Zhang S, Gorjifard S, Phyo Z, Andres M, Hughitt VK, Simpson RM, Miller MA, Girvin AT, Taylor A, Williams D, D'Antonio N, Zhang Y, Rajagopalan A, Flietner E, Wilson K, Zhang X, Shinn P, Klumpp-Thomas C, McKnight C, Itkin Z, Chen L, Kazandijian D, Zhang J, Michalowski AM, Simmons JK, Keats J, Thomas CJ, Mock BA. Drug combinations identified by high-throughput screening promote cell cycle transition and upregulate Smad pathways in myeloma. Cancer Lett. 2023 Aug 1;568:216284. doi: 10.1016/j.canlet.2023.216284. Epub 2023 Jun 24. PMID: 37356470; PMCID: PMC10408729.\nSEQUENCE No. (e.g., 1, 2, 3, etc.); […] (e.g., Cells, Incubation, Reagent, etc.); VALUE and DESCRIPTION.\n1; Cells; 5 uL; white, solid bottom 1536-well Greiner assay plate.\n2; Compounds; 23 nL; Kalypsis pin tool (Wako USA) equipped with a 1536-well pin head to transfer to the assay plates.\n3; Incubation; 48 hours; 37C incubation.\n4; Reagent;5uL; CellTiter Glo (Promega).\n5; Detector; 425V; Luminescence; Viewlux PerkinElmer.\nNOTES (numbers refer to Sequence numbers above)\n1. The cell-based screening methods employed in this study were like those previously published. Briefly, the corresponding myeloma cell lines were screened in 1,536-well plates with 500 cells, 5-uL per well for inhibition of cell viability (assessed by measuring ATP levels with CellTiterGlo).\n2. NCATS MIPE 4.0 library of approved and investigational drugs were added using the Kalypsis pin tool. Wells treated with DMSO only for 100% viability and media only wells for 0% viability were used as controls.\n3. The assay plates were covered and incubated for 48 hours in a 37C, 5% CO2 incubator with controlled humidity.\n4. After 48 hours, CellTilter-GloTM luminescent substrate mix (Promega) reagent was added to the assay plate and plates we incubated for 5 min at room temperature.\n5. Signal was measured as median relative luminescence units on a ViewLux (PerkinElmer) multiplate reader.\n[1] Heske CM, Davis MI, Baumgart JT, Wilson K, Gormally MV, Chen L, Zhang X, Ceribelli M, Duveau DY, Guha R, Ferrer M, Arnaldez FI, Ji J, Tran HL, Zhang Y, Mendoza A, Helman LJ, Thomas CJ. Matrix Screen Identifies Synergistic Combination of PARP Inhibitors and Nicotinamide Phosphoribosyltransferase (NAMPT) Inhibitors in Ewing Sarcoma. Clin Cancer Res. 2017 Dec 1;23(23):7301-7311. doi: 10.1158/1078-0432.CCR-17-1121. Epub 2017 Sep 12. PMID: 28899971; PMCID: PMC6636827."}
{"smiles": "C[C@]12CC[C@H]3[C@@H](CC[C@@]45O[C@H]4C(O)=C(C#N)C[C@]35C)[C@H]1CC[C@H]2O", "Potency": "inactive"}
{"smiles": "CC(NC(C)(C)C)C(=O)c1cccc(Cl)c1", "note": "(stereo not given)", "Potency": "inactive"}
{"smiles": "C[C@]12CC[C@@H]3c4ccc(OC(=O)N(CCCl)CCCl)cc4CC[C@H]3[C@@H]1CC[C@@H]2OP(=O)(O)O", "Potency": "inactive"}
{"smiles": "CC(C)c1cccc(C(C)C)c1O", "Potency": "inactive"}
{"smiles": "CCC1(c2ccc(N)cc2)CCC(=O)NC1=O", "note": "(stereo not given)", "Potency": "inactive"}
{"smiles": "CN1C(=O)COc2c(C(=O)NC3CN4CCC3CC4)cc(Cl)cc21", "note": "(stereo not given)", "Potency": "inactive"}
{"smiles": "C[C@](O)(CS(=O)(=O)c1ccc(F)cc1)C(=O)Nc1ccc(C#N)c(C(F)(F)F)c1", "Potency": "372 nM (active)"}
{"smiles": "COc1cc(OC)c(OC)cc1C=O", "Potency": "inactive"}
{"smiles": "O=C(O)CCCc1ccc(N(CCCl)CCCl)cc1", "Potency": "inactive"}
{"smiles": "CC(C)C[C@H](CN)CC(=O)O", "Potency": "inactive"}
